Screening results (PubChem)
SENP8 block-1 = human SENP8 protease inhibitors, primary screen, biochemical, fluorescence, Nedd8 protein substrate, uHTS | Sentrin-specific protease 8 (Homo sapiens), Q96LD8 | recombinant SENP8 | inhibition, % at 20 µM | actives 0.64% (n = 360,000) | AID 602440, 2012; in the data active = inhibition mostly above about 40%, no sharp cut-off; inactive = mostly below about 27%
PPC-1+TRAIL kill = compounds killing PPC-1 cancer cells with TRAIL present, primary screen, TRAIL potentiator project, ATPLite luminescence, uHTS; AID 1443, 2008; PPC-1 cells + TRAIL, ATPLite viability luminescence; actives 0.41% (n = 220,000); cell killing (% activity), % at 4 µM or 5 µM;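 active = cell killing above 50% in the first pass at 4 µM, then a duplicate retest at 5 µM averaging 50% or more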;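 also: plate controls were cells with TRAIL plus DMSO for no effect and medium-only wells lacking cells for full effect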
SENP7 block = SENP7 protease inhibitors, primary screen, biochemical, luminescence, uHTS; AID 434973, 2010; actives 1.5% (n = 330,000); inhibition, % at 5 µM; Sentrin-specific protease 7 (Homo sapiens), Q9BQF6; recombinant SENP7, Z-RLRGG-aminoluciferin luminescence, 40 min;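 active = inhibition above about 50% at the single test dose, limit read from the data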;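 also: plate controls were DMSO with enzyme for no effect and no enzyme buffer wells for full effect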
Target sequence (Q9BQF6 706-1050 limits assumed): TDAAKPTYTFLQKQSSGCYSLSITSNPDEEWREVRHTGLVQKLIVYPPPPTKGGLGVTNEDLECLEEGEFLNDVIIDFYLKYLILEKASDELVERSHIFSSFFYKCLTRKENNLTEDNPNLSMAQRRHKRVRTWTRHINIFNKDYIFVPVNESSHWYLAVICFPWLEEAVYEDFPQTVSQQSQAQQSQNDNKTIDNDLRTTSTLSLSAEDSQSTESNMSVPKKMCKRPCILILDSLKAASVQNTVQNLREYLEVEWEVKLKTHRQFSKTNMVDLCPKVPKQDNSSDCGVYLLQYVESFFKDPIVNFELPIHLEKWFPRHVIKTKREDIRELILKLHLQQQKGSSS
SENP6 block = SENP6 protease inhibitors, primary screen, biochemical, luminescence, uHTS | Sentrin-specific protease 6 (Homo sapiens), Q9GZR1 | Recombinant SENP6 catalytic domain, aminoluciferin luminescence | inhibition, % at 10 µM | actives 1.8% (n = 330,000);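 active = inhibition above about 50% at the single tested dose, limit read from the data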;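 also: plate controls were DMSO wells with enzyme for no effect and DMSO wells lacking enzyme for full effect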
SENP8 block-2 = SENP8 protease inhibitors, primary screen, biochemical, luminescence. AID 2540, 2010. Sentrin-specific protease 8 (Homo sapiens), Q96LD8. actives 1.2% (n = 330,000). purified SENP8, Z-RLRGG-aminoluciferin cleavage. inhibition, % at 10 µM; in the data active = inhibition above about 50%
TRAIL sens C8 = viability loss with TRAIL in NB7+C8 cells, primary screen, TRAIL sensitizer project, cell-based, ATPlite luminescence | inhibition (viability loss, TRAIL sensitization), % at 10 µM | actives 1% (n = 360,000) | AID 624354, 2012;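 active = compounds causing at least 50% loss of cell viability in the single-dose screen, relative to plate controls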
SENP8 conf = SENP8 protease inhibitors, retest, confirmation, biochemical, luminescence, single concentration. shares compounds with SENP7 block. Recombinant SENP8, Z-RLRGG-aminoluciferin luminescence, 60 min. inhibition, % at 12.5 µM. actives 40% (n = 6,200);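 active = mean inhibition across replicates above about 50%, limit read from the data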
SENP6 conf = SENP6 protease inhibitors, confirmation, biochemical, luminescence, single concentration; shares compounds with SENP7 block; recombinant SENP6, Z-RLRGG-aminoluciferin luminescence; inhibition, % at 12.5 µM; actives 58% (n = 6,200)
SENP7 conf = SENP7 protease inhibitors, retest, confirmation, biochemical, luminescence, single concentration; shares compounds with SENP7 block; recombinant SENP7, Z-RLRGG-aminoluciferin luminescence, 40 min; inhibition, % at 12.5 µM; actives 69% (n = 6,200)
Casp3 SENP sel = caspase-3 protease inhibitors, confirmation, selectivity assay for SENP inhibitor project, biochemical, single concentration. actives 60% (n = 6,200). shares compounds with SENP7 block. AID 488918, 2010. inhibition, % at 12.5 µM. purified caspase-3, Z-DEVD-aminoluciferin luminescence, 60 min;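 active = mean inhibition above about 50%, limit read from the data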;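 also: plate controls were enzyme with DMSO for no effect and wells without caspase-3 for full effect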
Target sequence (P42574 28-227 limits assumed): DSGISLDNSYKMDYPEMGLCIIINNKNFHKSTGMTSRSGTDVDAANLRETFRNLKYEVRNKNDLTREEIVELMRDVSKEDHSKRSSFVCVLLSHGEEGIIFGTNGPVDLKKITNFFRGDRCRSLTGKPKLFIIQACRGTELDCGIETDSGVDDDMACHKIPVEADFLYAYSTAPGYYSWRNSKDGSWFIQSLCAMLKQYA
Luc interf = interferes with luciferase luminescence in SENP counter-screen; shares compounds with SENP7 block; Pre-incubated SENP8/Z-RLRGG-aminoluciferin, luciferase luminescence interference; inhibition, % at 12.5 µM; actives 39% (n = 6,200); AID 488919;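 active = mean inhibition above about 50% when retested at one dose, limit read from the data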;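 also: plate controls were DMSO wells with completed reaction for no effect and substrate without enzyme for full effect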
* hit, by the source's call; i = inactive; nt = not tested or not shown. Shown are actives, neighbours in structure and some others; about 3% of the full set was active somewhere.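 The calls were made as follows, unless noted: active = mean inhibition above about 50% in the one-dose retest (limit read from the data); inactive = the rest.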

SMILES | SENP8 block-1 | PPC-1+TRAIL kill | SENP7 block | SENP6 block | SENP8 block-2 | TRAIL sens C8 | SENP8 conf | SENP6 conf | SENP7 conf | Casp3 SENP sel | Luc interf
COc1cc(C#Cc2ccc3cc(CCO)oc(=O)c3c2)cc(OC)c1 | i | nt | 85* | 84* | 80* | 14 | 81* | 83* | 95* | 61* | 65*
CCN1C(=O)[C@H]2[C@@H](c3ccc(C)cc3)N3C(=O)N(c4ccc(OC)cc4)C(=O)[C@@]3(C)[C@H]2C1=O | 17 | nt | -7 | -16 | 3 | 16 | nt | nt | nt | nt | nt
Cc1ccsc1/C=N\NC(=O)c1ccc2c(c1)OCO2 | 11 | 29 | 50* | 49 | 14 | 48 | 37 | 34 | 72* | 74* | -1
Nc1nc(-c2cc3ccccc3o2)cs1 | 7 | 0 | 39 | 71* | 39 | 16 | 52* | 53* | 81* | 56* | 12
Cn1cccc1-c1nc2ccc([N+](=O)[O-])cc2[nH]1 | -10 | nt | 58* | 62* | 46 | -2 | 51* | 52* | 85* | 62* | 62*
Cc1ccc(N=Cc2sc(O)c3ccccc23)cc1 | -60 | 30 | 76* | 68* | 86* | -6 | 90* | 92* | 100* | 74* | 47
Cc1ccc(S(=O)(=O)N(C)C[C@H]2Oc3ncc(-c4ccccc4)cc3C(=O)N([C@@H](C)CO)C[C@@H]2C)cc1 | 5 | nt | nt | nt | nt | 1 | nt | nt | nt | nt | nt
O=C(CNc1cccc2ccccc12)N/N=C/c1ccc([N+](=O)[O-])cc1 | -105 | 9 | 30 | 74* | 18 | 29 | 11 | 7 | 8 | 4 | 2
O=C(NC1CCCC1)C(C1CC1)n1c(-c2ccnc3ccccc23)nc2ccccc21 (stereo not given) | -263 | nt | nt | nt | nt | -9 | nt | nt | nt | nt | nt
Cc1ccc(/C=C/C(=O)c2ccc(C)cc2)cc1 | 12 | 18 | -12 | 52* | -2 | 1 | 2 | -9 | -23 | -7 | 4
C=CCn1c(SCC#N)nnc1-c1ccc2ncccc2c1 | 0 | 2 | 1 | -3 | -1 | 1 | nt | nt | nt | nt | nt
Cc1cc(C=C2C(=O)c3ccccc3C2=O)c(C)n1C | 18 | -21 | 3 | 66* | 56* | 15 | 10 | 37 | 72* | 37 | 7
Cc1cc(C(=O)CCC(=O)NCC2COc3ccccc3O2)c(C)s1 (stereo not given) | 0 | nt | -3 | -2 | -2 | -29 | nt | nt | nt | nt | nt
Cc1ccc(N2C(=O)c3ccccc3C2=O)cc1Cl | 19 | -10 | 51* | 35 | 20 | 5 | 8 | 11 | 3 | 19 | -3
O=C1c2ccccc2C(=O)c2[nH]cnc21 | 23 | 31 | nt | nt | nt | 5 | nt | nt | nt | nt | nt
CC(C)(C)c1ccc(/C=C/C(=O)Nc2nncs2)cc1 | 4 | 28 | 79* | 47 | 28 | 31 | 25 | 25 | 5 | 18 | 13
Cc1c(NC(=O)c2cc3c(s2)CCCC3)c(=O)n(-c2ccccc2)n1C | 10 | -12 | 2 | 17 | 61* | -6 | 11 | 9 | 8 | 4 | 4
O=C(Nc1ccc(NC(=O)c2ccco2)cc1)c1ccc2c(c1)OCCO2 | 7 | -2 | -3 | 11 | 2 | 6 | nt | nt | nt | nt | nt
O=C(O)c1ccc(CCCc2ccccc2)cc1 | 9 | nt | nt | nt | nt | 6 | nt | nt | nt | nt | nt
COc1ccc(N=Cc2nc(-c3ccccc3)oc2OC(=O)c2ccccc2)cc1 | 4 | 26 | 56* | 54* | 11 | 39 | 9 | 7 | 8 | 62* | 5
Clc1ccc(-c2nsc(N3CCOCC3)n2)c(Cl)c1 | 11 | nt | 68* | 77* | 65* | 28 | 66* | 64* | 89* | 72* | 49
Cc1cccc(OC(=O)c2cccnc2)c1C | 10 | nt | -3 | 6 | 3 | -5 | nt | nt | nt | nt | nt
O=C(Nc1ccc2c(c1)OCCO2)c1ccc(Cl)cc1Cl | 6 | nt | 67* | 71* | 49 | 72* | 70* | 66* | 87* | 70* | 65*
CC(NC(=O)COC(=O)CNC(=O)C1CCCCC1)c1ccccc1 (stereo not given) | 1 | nt | 2 | -4 | 5 | -26 | nt | nt | nt | nt | nt
COc1ccc(C(=O)Nc2nccs2)cc1OC | -16 | 28 | 2 | 2 | 3 | -6 | nt | nt | nt | nt | nt
SMILES | SENP8 block-1 | PPC-1+TRAIL kill | SENP7 block | SENP6 block | SENP8 block-2 | TRAIL sens C8 | SENP8 conf | SENP6 conf | SENP7 conf | Casp3 SENP sel | Luc interf
CC(=O)c1ccc(NC(=O)/C(Cl)=C/c2ccccc2)cc1 | 6 | 36 | 85* | 67* | 45 | 3 | 13 | 19 | 23 | 20 | 8
COc1ccc(NC(=O)CSc2nnnn2C2CC2)cc1S(=O)(=O)N1CCOCC1 | 3 | nt | -1 | 4 | 8 | -6 | nt | nt | nt | nt | nt
Cc1ccn(CCC(=O)N2CCCC(CCC(=O)N3CCN(c4ccccn4)CC3)C2)n1 (stereo not given) | -30 | -1 | 10 | 6 | -2 | -6 | nt | nt | nt | nt | nt
CCCN1C(=O)c2ccc(C(=O)Nc3cc(C)ccc3O)cc2C1=O | 12 | nt | 97* | -25 | 51* | 10 | -22 | 20 | 52* | 50* | 1
CN1CCN(C2CN(CCc3ccccc3)S(=O)(=O)C2)CC1 (stereo not given) | 13 | nt | nt | nt | nt | -9 | nt | nt | nt | nt | nt
COc1cccc(N/C=C/C(=O)c2ccc(OC)c(OC)c2)c1 | -271 | nt | 75* | 89* | 64* | -23 | -9 | 70* | 93* | 70* | 16
Cc1cc(C=C2C(=O)c3ccccc3C2=O)c(C)n1-c1ccccc1 | -21 | 5 | 93* | 92* | 74* | 78* | 9 | 10 | 3 | 20 | -3
